The record followed here is PubChem BioAssay (NCATS).

The structures appear in SMILES notation. Unmarked numbers belong to inactive results. Inconclusive results are not listed. Where a call stands in place of a potency, no number is given. The source made the active and inactive calls. Calls follow the shape of the dose curve; as a rule, active = well fitted inhibition curve with a large enough effect; inconclusive = small, poorly fitted or top-dose-only effect; inactive = no such curve, though single readings can be large or run the other way. Where a SMILES comes first, the peptide text is derived from it.

Experiment [1] can be described thus: qHTS assay for measurement of the activity of small molecule inhibitors on Zika virus induced Caspase-3 activity in human iPSC derived neural progenitor cells (hNPCs) (AID 1224857). Also: nearly all actives have a fitted effect of over 65% in size. Summed up: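 hNPCs seeded 350 cells/well, cultured 16–20 h; compounds added 1 h before ZIKV (2 FFU/cell), 37 C 6 h. Caspase-Glo 3/7 luminescence after 30 min RT; % inhibition from induction scaled to uninfected (0%) and infected (100%) wells.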
On the technique in general: In qHTS, concentration-response curves come from the screen itself.

Experiment [2] can be described thus: qHTS assay for measurement of the activity of small molecule inhibitors on Zika virus induced Caspase-3 activity in human astrocytoma cells (AID 1224859). An outline of the steps:
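Luminescence read-out (Caspase-Glo 3/7, 30 min RT) of caspase activity in SNB-19 cells infected 6 h with ZIKV, 2 FFU/cell, after 1 h compound pretreatment; % inhibition from induction normalised to uninfected (0%) and infected (100%) wells.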

Regarding `Cc1onc(-c2c(Cl)cccc2Cl)c1C(=O)Cl`, in experiment [1], the Potency result is “inactive”. In experiment [2], the call was inactive.

For the molecule `CCN(CC)CCNC(=O)c1ccc(NS(C)(=O)=O)cc1`, the Potency result in experiment [1] was “inactive”. In experiment [2], the call was inactive.

In the case of `CCOC(=O)C1=C(C)NC(C)=C(C(=O)OCC)C1c1ccccc1/C=C/C(=O)OC(C)(C)C`, in experiment [1], the Potency entry is “inactive”. Also, the outcome in experiment [2] was inactive.

With `CC(=O)/C=C/C=C1/C2CCC(C2)C1(C)C` (stereo not given), the Potency entry in experiment [1] is “inactive”. Also, in experiment [2], the result was inactive.

For the molecule `CN(C)CCOC1=Cc2ccccc2Sc2ccc(Cl)cc21`, in experiment [1], the Potency result was “inactive”. Moreover, the call in experiment [2] was inactive.

Turning to `Clc1ccc2c(c1)N=C(N1CCNCC1)c1ccccc1N2`, in experiment [1], the Potency result was “inactive”. Moreover, the molecule was called inactive in experiment [2].

On to `CCC1(c2cnc[nH]2)Cc2ccccc2C1`, for which the Potency entry in experiment [1] was “inactive”. Further, in experiment [2], the result was inactive.

In the case of `CCOc1ccc(NS(=O)(=O)c2ccc(N)cc2)nn1`, the Potency result in experiment [1] is “inactive”. The call in experiment [2] was inactive.

Regarding `CCCCCC1Nc2cc(C(F)(F)F)c(S(N)(=O)=O)cc2S(=O)(=O)N1` (stereo not given), the Potency result in experiment [1] is “inactive”. The molecule was classed as inactive in experiment [2].

Turning to `CCCc1ncc(C(=O)O)s1`, in experiment [1], the Potency entry is “inactive”. Also, the molecule was classed as inactive in experiment [2].

For `COC(=O)/C=C(/C)N`, the Potency result in experiment [1] is “inactive”. For the same molecule, the molecule was called inactive in experiment [2].

Take `CN1Cc2cc(C(=O)N3CCC(C4CCNCC4)CC3)ccc2N[C@@H](CC(=O)O)C1=O`: the Potency result in experiment [1] is “inactive”. Also, the call in experiment [2] was inactive.

As for `OC1(c2ccc(Cl)cc2)CCNCC1`, in experiment [1], the Potency entry was “inactive”. For the same molecule, the call in experiment [2] was inactive.

Regarding `Cc1ccc2ccc(Cl)cc2n1`, in experiment [1], the Potency result was “inactive”. Further, the call in experiment [2] was inactive.

With `CNC(=O)c1cnn(-c2nc(N)c3ncn([C@@H]4O[C@H](CO)[C@@H](O)[C@H]4O)c3n2)c1`, in experiment [1], the Potency result is “inactive”. Further, in experiment [2], the molecule was called inactive.

For the molecule `O=C1NC(c2ccccc2)(c2ccccc2)C(=O)N1COP(=O)(O)O`, the Potency entry in experiment [1] was “inactive”. Besides, the result in experiment [2] was inactive.

For the molecule `COC(=O)c1cc(Cl)c(NC(C)=O)cc1OC`, in experiment [1], the Potency entry was “inactive”. Also, the molecule was classed as inactive in experiment [2].

For `CSCC[C@H](NC(=O)[C@H](Cc1c[nH]c2ccccc12)NC(=O)CCNC(=O)OC(C)(C)C)C(=O)N[C@@H](CC(=O)O)C(=O)N[C@@H](Cc1ccccc1)C(N)=O`, the Potency result in experiment [1] is “inactive”. Further, the result in experiment [2] was inactive.

Turning to `CNC(=O)c1c(I)c(NC(C)=O)c(I)c(C(=O)O)c1I`, in experiment [1], the Potency entry was “inactive”. Besides, the molecule was classed as inactive in experiment [2].

On to `COC(=O)/C=C\C(=O)OC`, for which the Potency result in experiment [1] is “inactive”. Besides, the result in experiment [2] was inactive.

As to `CCN(CC)CC(=O)Nc1c(C)cccc1C(=O)OC`, the Potency result in experiment [1] is “inactive”. Also, the molecule was called inactive in experiment [2].

`CC(CCc1ccc2c(c1)OCO2)NN` (stereo not given): in experiment [1], the Potency result is “inactive”. Also, in experiment [2], the call was inactive.

Turning to `CCOC(=O)C(=O)CCCCCCl`, the Potency result in experiment [1] was “inactive”. Moreover, the molecule was called inactive in experiment [2].

On to `CCC(=O)O[C@H]1[C@H](O[C@@H]2[C@@H](C)[C@H](O[C@H]3C[C@@](C)(OC)[C@@H](O)[C@H](C)O3)[C@@H](C)C(=O)O[C@H](CC)[C@@](C)(O)[C@H](O)[C@@H](C)C(=O)[C@H](C)C[C@@]2(C)O)O[C@H](C)C[C@@H]1N(C)C`, for which, in experiment [1], the Potency entry is “inactive”. Besides, in experiment [2], the molecule was called inactive.

For `O=C1CC[C@H](C(=O)N2CCCCC2)N1`, the Potency result in experiment [1] is “inactive”. Also, in experiment [2], the molecule was classed as inactive.

For `O=C(O)c1ccccc1S`, the Potency entry in experiment [1] is “inactive”. Further, the result in experiment [2] was inactive.

Regarding `OC[C@]1(O)OC[C@@H](O)[C@H](O)[C@@H]1O`, the Potency entry in experiment [1] is “inactive”. In experiment [2], the molecule was called inactive.

As for `Nc1ccc([N+](=O)[O-])c(C(F)(F)F)c1`, in experiment [1], the Potency entry was “inactive”. Moreover, the call in experiment [2] was inactive.

On to `O=C1CCCc2c(O)cccc21`, for which the Potency entry in experiment [1] was “inactive”. The molecule was called inactive in experiment [2].

As to `Nc1ccc2c(c1)CN1C(=O)c3ccccc3C1=N2`, the Potency entry in experiment [1] is “inactive”. Besides, the call in experiment [2] was inactive.

Turning to `COc1ccc(CCC(C)=O)cc1`, in experiment [1], the Potency entry is “inactive”. For the same molecule, the call in experiment [2] was inactive.

Turning to `CC(=O)N[C@@H](CO)C(=O)N[C@@H](CC(=O)O)C(=O)N[C@@H](CCCCN)C(=O)N1CCC[C@H]1C(=O)O` (Ac-SDKP-OH), the Potency result in experiment [1] was “inactive”. Moreover, in experiment [2], the call was inactive.

Regarding `NC(=O)COCCN1CCN(C(c2ccccc2)c2ccc(Cl)cc2)CC1` (stereo not given), the Potency result in experiment [1] was “inactive”. In addition, in experiment [2], the outcome was inactive.

As to `O=c1[nH]c(=O)n([C@H]2O[C@H](CO)[C@@H](O)[C@@H]2O)cc1/C=C\Br`, the Potency result in experiment [1] was “inactive”. Further, the molecule was called inactive in experiment [2].

Regarding `CO[C@@H]1[C@@H](O[C@@H]2O[C@H](C)[C@@H](O[C@H]3C[C@@](C)(O)[C@@H](O)[C@H](C)O3)[C@H](N(C)C)[C@H]2O)[C@@H](CC=O)C[C@@H](C)[C@@H](O[C@@H]2CC[C@H](N(C)C)[C@@H](C)O2)/C=C/C=C/C[C@@H](C)OC(=O)C[C@H]1OC(C)=O`, the Potency result in experiment [1] is “inactive”. The outcome in experiment [2] was inactive.

Turning to `O=C1Cc2cc(Cl)ccc2N1`, the Potency entry in experiment [1] is “inactive”. In addition, in experiment [2], the call was inactive.

Take `COc1ccc(/C(C)=C/C(=O)O)c(OC)c1`: the Potency result in experiment [1] was “inactive”. For the same molecule, the result in experiment [2] was inactive.

For the molecule `C[C@]12CCC(=O)C=C1CC[C@@H]1[C@@H]2[C@@H](O)C[C@@]2(C)[C@H]1CC[C@]2(O)C(=O)COC(=O)CCC(=O)O`, the Potency result in experiment [1] was “inactive”. Moreover, the molecule was classed as inactive in experiment [2].

Take `Cc1ccc(/C=N/n2c(-c3ccccc3)csc2=S)cc1`: the Potency entry in experiment [1] is “inactive”. Further, the molecule was classed as inactive in experiment [2].

For `CCOC(=O)NNc1nncc2ccccc12`, the Potency result in experiment [1] is “inactive”. For the same molecule, the call in experiment [2] was inactive.

Turning to `CCNC(=O)NCCCOc1cccc(CN2CCCCC2)c1`, in experiment [1], the Potency entry is “inactive”. Moreover, in experiment [2], the outcome was inactive.

Take `CNC[C@H](O)[C@@H](O)[C@H](O)[C@H](O)CO`: the Potency entry in experiment [1] was “inactive”. Further, the call in experiment [2] was inactive.

Regarding `CCCCCCCCCCCCCCCCCCNC(=O)OC1CCN(C(=O)OC[C@H](COC(=O)N(Cc2cccc[n+]2CC)C(=O)c2ccccc2OC)OC)CC1`, in experiment [1], the Potency entry is “inactive”. Also, the outcome in experiment [2] was inactive.

Turning to `CCCc1ccc(OCC(=O)N2CCN(C(=O)COc3ccc(CCC)cc3OC)CC2)c(OC)c1`, the Potency result in experiment [1] was “inactive”. In experiment [2], the outcome was inactive.

Regarding `CCN(CC)CCN`, the Potency entry in experiment [1] was “inactive”. For the same molecule, in experiment [2], the result was inactive.
